According to ChEMBL document CHEMBL3988442, “University of Dundee, Small-Polar-MMV Screening Library” (2021):
For some of these results: Entries with a potency or affinity are not part of this list.

Tests used:
Parameters in all cases: scale not given: direction of the effect not stated beside the values
[1] = biological target: Protein translocase subunit SecA (Escherichia coli (strain K12)) (UniProt P10408); assay: Assay to Identify E. coli SecA ATPase Inhibitors; format: functional; conditions: 30 µM
[2] = biological target: T1, Ubiquitin-activating enzyme e1, putative (Leishmania donovani (strain BPK282A1)) (UniProt E9BSI1); assay: Leishmania donovani Ubiquitin Activating Enzyme (LdE1); format: functional; conditions: 30 µM
T1 sequence (whole entry): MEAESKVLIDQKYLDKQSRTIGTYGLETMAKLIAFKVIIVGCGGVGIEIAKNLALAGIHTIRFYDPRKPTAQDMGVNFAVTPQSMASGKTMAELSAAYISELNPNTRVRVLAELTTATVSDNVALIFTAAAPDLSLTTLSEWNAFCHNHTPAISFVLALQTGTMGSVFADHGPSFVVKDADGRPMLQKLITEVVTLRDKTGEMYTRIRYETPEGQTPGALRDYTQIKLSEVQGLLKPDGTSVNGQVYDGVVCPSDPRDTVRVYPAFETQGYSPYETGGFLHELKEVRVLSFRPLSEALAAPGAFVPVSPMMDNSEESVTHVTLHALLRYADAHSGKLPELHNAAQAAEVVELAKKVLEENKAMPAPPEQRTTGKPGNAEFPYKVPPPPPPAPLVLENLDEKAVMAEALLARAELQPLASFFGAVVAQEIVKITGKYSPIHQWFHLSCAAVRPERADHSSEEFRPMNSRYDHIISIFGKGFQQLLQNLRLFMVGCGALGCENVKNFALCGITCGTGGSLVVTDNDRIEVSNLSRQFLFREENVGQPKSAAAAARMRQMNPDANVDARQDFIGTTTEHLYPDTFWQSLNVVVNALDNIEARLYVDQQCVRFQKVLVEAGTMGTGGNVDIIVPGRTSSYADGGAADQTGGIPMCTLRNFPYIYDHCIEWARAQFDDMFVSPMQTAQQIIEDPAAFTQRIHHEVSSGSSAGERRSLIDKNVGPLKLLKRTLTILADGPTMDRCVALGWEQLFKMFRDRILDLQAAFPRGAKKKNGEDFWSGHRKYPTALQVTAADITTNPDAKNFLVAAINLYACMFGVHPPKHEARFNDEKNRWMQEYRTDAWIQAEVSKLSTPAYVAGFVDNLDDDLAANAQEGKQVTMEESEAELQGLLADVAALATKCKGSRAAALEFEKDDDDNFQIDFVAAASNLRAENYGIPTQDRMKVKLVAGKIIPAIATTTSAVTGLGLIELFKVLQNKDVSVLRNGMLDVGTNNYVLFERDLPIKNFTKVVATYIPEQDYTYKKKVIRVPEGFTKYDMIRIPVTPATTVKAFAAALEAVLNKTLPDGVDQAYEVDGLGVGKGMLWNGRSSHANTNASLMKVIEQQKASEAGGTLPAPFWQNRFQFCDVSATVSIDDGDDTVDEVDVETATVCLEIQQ

[3] = biological target: T2, Aspartate--tRNA(Asp/Asn) ligase (Mycobacterium tuberculosis (strain ATCC 25618 / H37Rv)) (UniProt P9WFW3); assay: Assay for Asp RNA synthetase-1 from Mycobacterium tuberculosis; format: functional; conditions: 30 µM; further: in the data most compounds retested in dose-response had high values
T2 sequence (whole entry): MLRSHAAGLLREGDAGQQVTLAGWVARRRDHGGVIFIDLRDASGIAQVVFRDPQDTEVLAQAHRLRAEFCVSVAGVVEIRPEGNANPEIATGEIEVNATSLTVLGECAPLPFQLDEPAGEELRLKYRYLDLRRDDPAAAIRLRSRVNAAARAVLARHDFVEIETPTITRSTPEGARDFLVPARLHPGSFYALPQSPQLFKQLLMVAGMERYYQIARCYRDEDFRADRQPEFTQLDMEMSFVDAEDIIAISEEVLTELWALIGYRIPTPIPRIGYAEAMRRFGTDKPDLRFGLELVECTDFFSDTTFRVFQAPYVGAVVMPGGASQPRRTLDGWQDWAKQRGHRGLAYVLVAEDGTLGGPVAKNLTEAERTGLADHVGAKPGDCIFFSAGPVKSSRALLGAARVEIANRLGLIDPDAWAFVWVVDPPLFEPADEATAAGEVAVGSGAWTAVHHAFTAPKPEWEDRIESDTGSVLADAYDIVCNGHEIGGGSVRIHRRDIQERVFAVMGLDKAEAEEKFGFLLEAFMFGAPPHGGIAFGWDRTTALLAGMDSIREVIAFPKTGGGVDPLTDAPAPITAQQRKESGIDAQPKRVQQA

[4] = biological target: AMP-activated protein kinase, AMPK (Homo sapiens) (UniProt P54646+O43741+P54619+Q9UGJ0+Q9Y478+Q13131+Q9UGI9); assay: AMP-dependent Kinase enzyme assay. An in vitro enzyme assay that detects ADP turnover that is directly proportional to AMPK activity. This uses naive AMPK that is activated during the assay with MK-8722; format: functional; conditions: 30 µM
[5] = biological target: Sialic acid-binding Ig-like lectin 9 (Homo sapiens) (UniProt Q9Y336); assay: Hs-Siglec9 ALPHAscreen SOP 20170721; conditions: 10 µM
Trypanosoma cruzi = assay: Trypanosoma cruzi phosphomannomutase and mannose-1-phosphate guanylyltransferase assay; format: functional; conditions: 10 µM
[6] = biological target: T3, Arginase-2, mitochondrial (Homo sapiens) (UniProt P78540); assay: in vitro enzyme assay to detect the production of urea directly proportional to the activity of Arginase II; format: functional; further: in the data most compounds retested in dose-response had high values
T3 sequence (whole entry): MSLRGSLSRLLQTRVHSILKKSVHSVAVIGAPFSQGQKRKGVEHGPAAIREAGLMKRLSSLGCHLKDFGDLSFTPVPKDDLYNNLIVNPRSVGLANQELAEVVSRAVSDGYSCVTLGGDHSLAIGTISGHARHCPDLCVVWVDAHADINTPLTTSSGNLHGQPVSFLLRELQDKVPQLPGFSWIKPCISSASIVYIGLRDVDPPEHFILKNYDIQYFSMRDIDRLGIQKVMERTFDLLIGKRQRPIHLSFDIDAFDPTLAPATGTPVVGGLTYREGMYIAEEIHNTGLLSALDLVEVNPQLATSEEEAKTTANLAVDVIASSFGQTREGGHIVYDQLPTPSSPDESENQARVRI

[7] = biological target: T4, Proteasome subunit beta (Trypanosoma cruzi) (UniProt O96673); assay: Trypanosoma cruzi proteasome chymotrypsin-like activity (TcProtChymo) assay.; further: in the data most compounds retested in dose-response had high values; format: functional; conditions: 9.37 µM
T4 sequence (whole entry): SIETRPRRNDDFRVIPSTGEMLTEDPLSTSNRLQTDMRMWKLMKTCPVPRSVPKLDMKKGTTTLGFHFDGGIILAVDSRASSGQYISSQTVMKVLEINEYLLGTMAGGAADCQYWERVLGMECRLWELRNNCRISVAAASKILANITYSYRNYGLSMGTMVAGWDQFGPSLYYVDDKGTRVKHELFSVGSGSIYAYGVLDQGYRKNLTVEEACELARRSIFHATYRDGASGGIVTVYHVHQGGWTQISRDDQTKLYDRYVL

Homo sapiens = organism: Homo sapiens; assay: To identify inhibition of the IFN signalling (Jak-Stat) pathway via expression of an eGFP reporter gene under the control of an IFN-stimulated response element (ISRE) containing MxA promoter.; format: functional; conditions: 30 µM
[8] = biological target: Shiga toxin 2 (Escherichia coli O157:H7) (UniProt P09385+P09386); assay: E. coli 0.157:H7 Shiga Toxin SOP - stx2 screening assay; format: functional; conditions: 30 µM
[9] = biological target: T5, Tyrosyl-tRNA synthetase, putative (Trypanosoma cruzi (strain CL Brener)) (UniProt Q4DSP6); assay: Trypanosoma cruzi tyrosyl tRNA synthetase (TcYRS) _High Tyrosine SOP; format: functional; conditions: 30 µM; further: in the data most compounds retested in dose-response had high values
T5 sequence (whole entry): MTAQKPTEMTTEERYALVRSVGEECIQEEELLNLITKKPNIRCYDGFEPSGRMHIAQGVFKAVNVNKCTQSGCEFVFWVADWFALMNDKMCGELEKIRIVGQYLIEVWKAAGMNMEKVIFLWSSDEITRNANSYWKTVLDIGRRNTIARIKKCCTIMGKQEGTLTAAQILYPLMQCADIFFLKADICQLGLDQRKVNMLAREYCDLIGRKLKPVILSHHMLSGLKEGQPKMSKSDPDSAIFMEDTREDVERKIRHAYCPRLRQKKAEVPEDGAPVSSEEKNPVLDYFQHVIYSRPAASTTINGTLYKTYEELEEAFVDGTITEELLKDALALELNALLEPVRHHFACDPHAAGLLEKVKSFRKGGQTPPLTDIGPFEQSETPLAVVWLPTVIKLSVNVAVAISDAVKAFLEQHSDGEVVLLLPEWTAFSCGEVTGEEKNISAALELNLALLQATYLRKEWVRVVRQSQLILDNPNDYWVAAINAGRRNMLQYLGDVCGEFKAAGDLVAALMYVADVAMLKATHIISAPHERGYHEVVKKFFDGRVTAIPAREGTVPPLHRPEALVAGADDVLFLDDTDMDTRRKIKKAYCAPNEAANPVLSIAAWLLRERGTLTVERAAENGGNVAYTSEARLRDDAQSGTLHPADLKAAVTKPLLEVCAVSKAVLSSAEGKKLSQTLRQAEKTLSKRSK

[10] = biological target: T5, Tyrosyl-tRNA synthetase, putative (Trypanosoma cruzi (strain CL Brener)); assay: Trypanosoma cruzi tyrosyl tRNA synthetase (TcYRS) SOP; format: functional; conditions: 30 µM
[11] = biological target: Chromo domain-containing protein 1 (Saccharomyces cerevisiae (strain ATCC 204508 / S288c) (Baker's yeast)) (UniProt P32657); assay: ScCHD-1 Enzyme Inhibition Assay; format: functional; conditions: 30 µM; further: in the data most compounds retested in dose-response had high values
Sequence of Chromo domain-containing protein 1 (Saccharomyces cerevisiae (strain ATCC 204508 / S288c) (Baker's yeast)) (P32657 whole entry, the tested form may be a part): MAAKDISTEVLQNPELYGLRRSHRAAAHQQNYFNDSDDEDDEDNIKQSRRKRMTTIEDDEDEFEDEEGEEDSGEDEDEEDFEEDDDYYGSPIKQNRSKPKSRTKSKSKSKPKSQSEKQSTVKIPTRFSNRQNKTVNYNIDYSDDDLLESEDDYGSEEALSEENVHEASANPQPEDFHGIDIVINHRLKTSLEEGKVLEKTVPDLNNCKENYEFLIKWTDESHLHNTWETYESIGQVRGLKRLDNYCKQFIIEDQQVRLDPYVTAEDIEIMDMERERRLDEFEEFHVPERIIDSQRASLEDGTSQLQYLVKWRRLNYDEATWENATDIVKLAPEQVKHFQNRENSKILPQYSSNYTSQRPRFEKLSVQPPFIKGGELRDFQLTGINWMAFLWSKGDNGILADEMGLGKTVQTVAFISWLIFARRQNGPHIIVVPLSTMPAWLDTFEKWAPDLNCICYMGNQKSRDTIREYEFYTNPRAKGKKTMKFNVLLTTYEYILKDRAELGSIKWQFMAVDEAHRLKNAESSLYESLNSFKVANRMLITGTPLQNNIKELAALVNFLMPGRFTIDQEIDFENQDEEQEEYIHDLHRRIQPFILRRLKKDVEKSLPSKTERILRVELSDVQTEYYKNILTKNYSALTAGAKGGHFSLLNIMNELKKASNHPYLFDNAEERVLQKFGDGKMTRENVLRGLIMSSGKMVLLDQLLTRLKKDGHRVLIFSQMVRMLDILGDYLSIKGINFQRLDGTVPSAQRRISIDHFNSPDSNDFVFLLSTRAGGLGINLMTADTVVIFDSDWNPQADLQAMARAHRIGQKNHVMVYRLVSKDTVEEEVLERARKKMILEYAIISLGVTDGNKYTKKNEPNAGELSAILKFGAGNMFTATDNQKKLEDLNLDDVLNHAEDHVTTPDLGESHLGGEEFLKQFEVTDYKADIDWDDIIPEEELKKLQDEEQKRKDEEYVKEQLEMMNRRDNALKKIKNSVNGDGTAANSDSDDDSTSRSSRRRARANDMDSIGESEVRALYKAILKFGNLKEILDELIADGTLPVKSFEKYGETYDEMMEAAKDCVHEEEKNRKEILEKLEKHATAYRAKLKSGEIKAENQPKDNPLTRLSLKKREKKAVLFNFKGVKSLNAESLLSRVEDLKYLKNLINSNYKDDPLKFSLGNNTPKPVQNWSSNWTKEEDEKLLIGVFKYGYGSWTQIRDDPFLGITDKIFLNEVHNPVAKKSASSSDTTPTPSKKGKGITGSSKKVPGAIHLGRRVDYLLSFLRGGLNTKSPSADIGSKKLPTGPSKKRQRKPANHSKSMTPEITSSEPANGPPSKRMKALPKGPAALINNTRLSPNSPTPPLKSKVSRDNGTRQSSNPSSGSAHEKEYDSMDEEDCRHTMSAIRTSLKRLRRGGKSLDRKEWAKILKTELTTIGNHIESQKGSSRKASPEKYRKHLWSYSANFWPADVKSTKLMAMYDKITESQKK

Sequence of Protein translocase subunit SecA (Escherichia coli (strain K12)) (P10408 whole entry): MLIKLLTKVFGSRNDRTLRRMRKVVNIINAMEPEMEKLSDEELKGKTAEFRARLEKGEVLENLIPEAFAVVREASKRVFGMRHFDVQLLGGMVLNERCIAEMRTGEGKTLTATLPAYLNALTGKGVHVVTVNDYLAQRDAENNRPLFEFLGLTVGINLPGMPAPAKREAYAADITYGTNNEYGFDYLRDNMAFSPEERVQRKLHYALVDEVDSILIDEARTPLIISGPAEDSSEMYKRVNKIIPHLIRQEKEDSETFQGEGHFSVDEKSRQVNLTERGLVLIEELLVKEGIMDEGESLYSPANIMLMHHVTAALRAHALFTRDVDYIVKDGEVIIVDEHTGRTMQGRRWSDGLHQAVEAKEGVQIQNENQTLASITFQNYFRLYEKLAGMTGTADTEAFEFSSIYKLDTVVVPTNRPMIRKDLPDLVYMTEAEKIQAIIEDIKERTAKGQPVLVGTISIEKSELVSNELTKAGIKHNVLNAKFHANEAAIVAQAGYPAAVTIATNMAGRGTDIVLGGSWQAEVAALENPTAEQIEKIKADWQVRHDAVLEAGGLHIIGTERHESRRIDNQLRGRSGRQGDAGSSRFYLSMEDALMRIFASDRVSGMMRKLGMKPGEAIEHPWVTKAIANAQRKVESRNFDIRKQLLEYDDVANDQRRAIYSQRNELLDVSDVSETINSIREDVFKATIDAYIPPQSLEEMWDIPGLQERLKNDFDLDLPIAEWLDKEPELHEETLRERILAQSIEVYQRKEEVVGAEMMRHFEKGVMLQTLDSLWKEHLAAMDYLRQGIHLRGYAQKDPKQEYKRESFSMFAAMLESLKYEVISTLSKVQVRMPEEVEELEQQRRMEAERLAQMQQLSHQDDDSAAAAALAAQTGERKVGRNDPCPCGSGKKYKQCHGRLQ
Sequence of Sialic acid-binding Ig-like lectin 9 (Homo sapiens) (Q9Y336 whole entry): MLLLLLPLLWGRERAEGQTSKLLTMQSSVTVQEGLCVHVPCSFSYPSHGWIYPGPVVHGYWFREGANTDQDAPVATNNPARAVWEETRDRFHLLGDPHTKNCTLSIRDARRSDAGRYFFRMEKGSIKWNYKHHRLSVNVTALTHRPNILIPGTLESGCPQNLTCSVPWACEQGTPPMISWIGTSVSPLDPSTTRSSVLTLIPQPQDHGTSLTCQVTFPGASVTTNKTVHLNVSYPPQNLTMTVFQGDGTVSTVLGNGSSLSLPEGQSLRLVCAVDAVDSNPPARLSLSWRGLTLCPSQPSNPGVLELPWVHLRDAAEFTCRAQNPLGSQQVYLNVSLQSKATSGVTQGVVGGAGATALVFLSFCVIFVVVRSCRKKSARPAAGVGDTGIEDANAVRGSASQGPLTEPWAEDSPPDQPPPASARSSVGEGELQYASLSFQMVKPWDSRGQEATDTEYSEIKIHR

Compound | Percent Effect [1] [%] | Percent Effect [2] [%] | Percent Effect [3] [%] | Percent Effect [4] [%] | Percent Effect [5] [%] | Percent Effect (Trypanosoma cruzi) [%] | Percent Effect ([6]; 33.3 µM) [%] | Percent Effect [7] [%] | Percent Effect (Homo sapiens) [%] | Percent Effect [8] [%] | Percent Effect [9] [%] | Percent Effect [10] [%] | Percent Effect [11] [%] | Percent Effect ([6]; 30 µM) [%]
CC[C@H](N)Cn1nc(-c2cccs2)oc1=O | -1.83 | 9.46 | 7.37 | 12 | -5.1 | -1.98 | -1.62 | 16.7 | 2.87 | 5.59 | 1.07 | 3.9 | -13.2 | 
O=C1CSC(c2ccc(O)c(Cl)c2)c2c(n(C3CCOCC3)[nH]c2=O)N1 (stereo not given) | -3.7 | 20 | -0.726 | 0.0426 | 4.6 | 2.36 | -14.3 | 8.87 | 8.4 | -12.7 | 9.52 | 17.9 | -15.1 | 4.87
CCN(CC)C(=O)c1ccc(NC(=O)CNc2ccc(F)cc2Cl)cc1 | -1.29 | 10.5 | 5.36 | 5.61 | 3.25 | 2.04 | 0 | 16.6 | -29.3 | -38.1 | 9.57 | 15.6 | -3.17 | 
